Screening results deposited in PubChem by National Center for Advancing Translational Sciences (NCATS).
A selection: hits, their analogues and other compounds. The true share with any hit is near 13%.
Pf growth 48h: Primary qHTS for delayed death inhibitors of the malarial parasite plastid, 48 hour incubation; P. falciparum luciferase growth in erythrocytes, 48 h; Potency, µM (titrated, usually from 28.7 µM), hits mostly inhibitors; 310,000 tested, 5.9% active; AID 504832, 2011
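Luminescence readout; reporter = integrated firefly luciferase in P. falciparum. RBC culture at 2% hematocrit, 0.1% parasitemia final, 37 C/5% CO2; decreased signal taken as growth inhibition.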
HCMV antiviral: qHTS Assay for inhibitors of the human cytomegalovirus (HCMV); HFF cells, HCMV-luciferase reporter, 72 h; active compounds read low; activity change, negative = inhibition, % at 57.5 µM; 410,000 tested, 4.5% active; AID 1259415, 2018; in the data active means activity change below about -60%; inconclusive means no clear call, values can overlap the other calls; inactive means above about -39%
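Human foreskin fibroblasts infected with luciferase-reporter HCMV at MOI 1 PFU/cell, compounds at two doses. Luciferase measured 72 h post infection; normalized to buffer-only basal and Salinomycin (10uM) controls.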
HCV inh: qHTS Assay for Inhibitors of Hepatitis C Virus (HCV) | Potency, µM (titrated, usually from 41.8 µM), hits mostly inhibitors | AID 651820, 2012 | Huh7.5.1 HCVcc-Cre infection, luciferase reporter, 44 h | 340,000 tested, 3.4% active
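Reporter virus HCVcc-Cre (~0.5 moi) infects cells exposed to compound; seeding density 1,000 cells/well with 4 h settling beforehand. Luminescence, 15 sec read, taken 44 h post-infection following a 15 min RT substrate incubation.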
Pf growth 96h: Primary qHTS for delayed death inhibitors of the malarial parasite plastid, 96 hour incubation; Potency, µM (titrated, usually from 28.7 µM), hits mostly inhibitors; 320,000 tested, 6.9% active; P. falciparum luciferase reporter growth, 96 h
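Compounds incubated with erythrocytes infected by luciferase-expressing P. falciparum (2% hematocrit, 0.05% parasitemia final) for 96 hours, 37 C in 5% CO2. Growth inhibition scored as decreased luciferase luminescence.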
Each line names hits and unclear results; the compound was inactive in the other large screens; ! = a repeat was not active. Unless noted, the call rests on the fitted dose curve; in most records, active means well fitted inhibition curve with a large enough effect; inconclusive means small, poorly fitted or top-dose-only effect, or another doubt; inactive means no such curve, though single readings can be large or run the other way.

O=[N+]([O-])c1cccc(/C=N/Nc2nc(NCc3ccccc3)nc(N3CCOCC3)n2)c1	Pf growth 48h inconclusive, Pf growth 96h inconclusive
N#Cc1c2ccc([N+](=O)[O-])cc2[n+]([O-])n1-c1ccccc1	Pf growth 48h 12µM, HCMV antiviral active, HCV inh 1.6µM, Pf growth 96h 10µM
CCOC(=O)c1[nH]c(C)c(CCC(=O)Nc2cccc(C(F)(F)F)c2)c1C	none (no result: Pf growth 48h, HCV inh, Pf growth 96h)
COc1ccc(C(=O)N(Cc2ccco2)Cc2ccco2)cc1	none (no result: Pf growth 48h, HCV inh, Pf growth 96h)
COc1ccc(C2CC(=O)N(Cc3cccc(C)c3)c3c2c(C)nn3-c2nc(C)cc(C)n2)c(OC)c1 (configuration not stated)	none (no result: Pf growth 48h, HCV inh, Pf growth 96h)
O=c1oc2ccccc2c2oc3cc(O)c(O)cc3c12	none
O=C(NC1CCCC1)c1cccc(S(=O)(=O)N2CCOCC2)c1	HCMV antiviral -103, Pf growth 96h inconclusive
COc1ccccc1NC(=O)c1c(Nc2ccccc2C)sc(C(=O)Nc2cccc(Cl)c2)c1N	Pf growth 48h inconclusive, HCMV antiviral -97, HCV inh 13µM, Pf growth 96h 10µM
COc1ccc(C(=O)Nc2ccnn2C2CCN(Cc3ccc4nonc4c3)CC2)cc1	HCMV antiviral -94
COc1ccc(NC(=O)C(CC(=O)O)Cc2ccccc2)cc1 (configuration not stated)	Pf growth 96h 7.4µM
CCNc1ccc(C(=O)Nc2ccc3nc(C)sc3c2)cc1[N+](=O)[O-]	Pf growth 48h inconclusive, HCV inh inconclusive, Pf growth 96h inconclusive
COC(=O)c1nnn(-c2ccc(F)c(Cl)c2)c1C(=O)OC	none
CCN(CC)C(=O)C1CCCN(c2ccc([N+](=O)[O-])cc2/C=N/NC(=O)c2cccc(Br)c2)C1 (configuration not stated)	Pf growth 48h 4.1µM, HCMV antiviral inconclusive, HCV inh inconclusive, Pf growth 96h 2.1µM
COc1ccc(CNC(=O)c2sccc2-c2ccccc2)cc1OC	HCMV antiviral -71, Pf growth 96h inconclusive
O=C(CSc1nccn1-c1ccc(Cl)cc1)Nc1nc2ccccc2s1	none (no result: Pf growth 48h, HCV inh, Pf growth 96h)
Cc1ccc(NC(=O)Nc2nnc(CSCCOc3ccc(Cl)cc3)s2)cc1	Pf growth 96h inconclusive
Cc1ccc(CSc2ccc3nnc(-c4cccnc4)n3n2)cc1	Pf growth 48h inconclusive, Pf growth 96h inconclusive
O=c1cc(CNCCCO)c2ccccc2[nH]1	Pf growth 96h 3.7µM
COc1ccc(C(=O)Nc2ccc(C3(C#N)CCCC3)cc2)cc1	HCMV antiviral -75, HCV inh 5.6µM, Pf growth 96h inconclusive
COC(=O)c1ccc(/C=N\NC(=O)CC(=O)NCCc2ccccc2)cc1	none
Cn1cc(C(=O)NCc2ccccc2)c(=O)c2cc(S(=O)(=O)N3CCCCCC3)ccc21	none (no result: Pf growth 48h, HCV inh, Pf growth 96h)
CCOC(=O)c1c(C)[nH]c(C)c1S(=O)(=O)NCC(=O)NCc1ccccc1C	none (no result: Pf growth 48h, HCV inh, Pf growth 96h)
CN(C)CCNC(=O)C(=O)NCC(c1cccnc1)N1CCN(c2ccccc2)CC1 (configuration not stated)	none (no result: Pf growth 48h, HCV inh, Pf growth 96h)
Cc1ccc(-c2csc(N3CCN(c4cc5c(cc4Cl)nc(C(C)N)n5CCCO)CC3)n2)cc1 (configuration not stated)	HCV inh inconclusive, Pf growth 96h inconclusive
Cc1ccccc1N=C1SC(CC(=O)Nc2ccc3ccccc3c2)C(=O)N1Cc1ccccn1 (configuration not stated)	Pf growth 48h 1.17µM, HCV inh 10µM, Pf growth 96h 3.7µM
CCOc1ccc(N(C(C)C(=O)N2CCCC2)S(C)(=O)=O)cc1 (configuration not stated)	none
COC(=O)c1c(-c2cccc(C)c2)csc1NC(=O)C1CCCO1 (configuration not stated)	Pf growth 48h 13µM, HCMV antiviral inconclusive
COc1cccc(OCC(=O)Nc2cc(Cl)ccc2Oc2ccccc2)c1	Pf growth 48h inconclusive, HCV inh inconclusive, Pf growth 96h inconclusive
CC(=O)Nc1ccc(S(=O)(=O)Nc2ncccn2)cc1	none
CC(C)Cn1c(N)c(C(=O)CSc2nnc(C3CC3)n2C2CC2)c(=O)n(C)c1=O	Pf growth 48h inconclusive, Pf growth 96h 8.3µM
CN(C)CCCNc1c2ccccc2nc2ccccc12	Pf growth 48h 1µM, HCMV antiviral -102, HCV inh 7.9µM
O=C1CS/C(=N/N=C\c2ccn[nH]2)N1	Pf growth 96h 1.9µM
CCOc1ccccc1NC(=O)CSc1ccc([N+](=O)[O-])cc1	Pf growth 48h 2.9µM, HCMV antiviral inconclusive, Pf growth 96h 2.3µM
Cc1cc(C)c2nc(C(F)(F)F)c(C#N)c(N)c2c1	HCMV antiviral inconclusive (no result: Pf growth 48h)
CNC(=O)COC(=O)c1ccccc1C(=O)c1ccc(Cl)c([N+](=O)[O-])c1	Pf growth 48h inconclusive, HCMV antiviral -100, HCV inh inconclusive
CCc1ccc(OCCNC(=O)c2ccccc2SCc2ccc(F)cc2)cc1	HCMV antiviral inconclusive, HCV inh inconclusive, Pf growth 96h inconclusive
CCCc1nnc(NC(=O)c2cc(=O)c3cc(Cl)ccc3o2)s1	none (no result: Pf growth 48h, HCV inh, Pf growth 96h)
Cc1nn(-c2ccccc2)c(N2CCCC2)c1/C=N/NC(=O)c1cc(-c2cccnc2)nc2ccccc12	Pf growth 48h 11.7µM, HCV inh 14.1µM, Pf growth 96h inconclusive
CCn1cc(C(=O)OCC(=O)NCc2ccccc2Cl)c(=O)c2ccc(C)nc21	HCMV antiviral -102
Brc1ccc(-c2c[n+]3c(n2-c2ccccc2)SCC3)cc1	Pf growth 48h inconclusive, HCMV antiviral -73, Pf growth 96h inconclusive
O=C1O[C@H](CN2CCOCC2)CN1/N=C\c1ccc([N+](=O)[O-])o1	Pf growth 96h inconclusive (no result: HCMV antiviral, HCV inh)
Cc1cc(NC(=O)CCCSc2nc(-c3ccco3)cc(C(F)(F)F)n2)n(-c2ccccc2)n1	HCV inh 11µM
CC1CC(C)CN(CC(=O)N2CCCc3c2c(=O)oc2ccc(OCc4ccccc4)cc32)C1 (configuration not stated)	HCV inh 11µM (no result: Pf growth 48h)
CCOc1ccc(N(C(C)C(=O)NN=C2CCCCCCC2)S(C)(=O)=O)cc1 (configuration not stated)	HCMV antiviral inconclusive
CCCCNC(=O)c1ccc2c(c1)N(Cc1ccc(F)cc1)C(=O)c1ccccc1S2=O (configuration not stated)	none (no result: Pf growth 48h, HCV inh, Pf growth 96h)
O=C(CCCCn1c(=O)c2ccccc2n(Cc2ccccc2)c1=O)NC1CCN(Cc2ccccc2)CC1	Pf growth 48h 5.9µM, HCMV antiviral inconclusive, HCV inh inconclusive
CCc1ccc(Cn2c(CNS(=O)(=O)c3ccc(Cl)s3)nc3cccnc32)cc1	none (no result: Pf growth 48h, HCV inh, Pf growth 96h)
COc1ccc2cc(C(c3nnnn3Cc3ccc(F)cc3)N3CCCCCC3)c(=O)[nH]c2c1 (configuration not stated)	Pf growth 48h 12µM (no result: Pf growth 96h)
